Source: PubChem BioAssay (NCATS)
Records with an inconclusive call do not appear. Activity calls are given as the source filed them. Unless noted, calls come from the whole dose curve; as a rule, active = well fitted curve in the direction sought with a large enough effect; inconclusive = small, poorly fitted or top-dose-only effect, or another doubt; inactive = no such curve, though single readings can be large; an effect the other way counts as inactive or inconclusive.

Columns and labels:
[1] = target: Beta-2 adrenergic receptor (Homo sapiens) (UniProt P07550); test: qHTS validation assay of beta-arrestin-biased ligands of beta2-adrenergic receptor (AID 485366); note: 0% is about no effect
Procedure, shortened: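 Compound series up to 46 microM applied to beta2-AR/beta-arrestin Tango cells, 18 hr, 37 degrees C, 5% CO2. Read-out: tTA-driven luciferase luminescence, converted to %Activity; concentration-response curves assigned curve classes.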

[2] = Quantitative high throughput screen for delayed death inhibitors of the malarial parasite plastid, 96 hour incubation (AID 488745); note: nearly all actives have a fitted effect of over 70% in size; note: potency is the fitted concentration of half-maximal effect
Procedure, shortened: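 Two-generation (96 h) exposure of luciferase-reporter P. falciparum in erythrocytes, 2% hematocrit, 0.1% parasitemia final, 37 C, 5% CO2, RPMI 1640 with 0.5% Albumax. Growth inhibition scored by reduced luminescence.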

[3] = Quantitative high throughput screen for delayed death inhibitors of the malarial parasite plastid, 48 hour incubation (AID 488752); note: % is set by controls: 0 for no effect and ±100 for the full control effect; nearly all actives have a fitted effect of over 65% in size
Procedure, shortened: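 Cultures: infected erythrocytes at final 2% hematocrit and 0.1% parasitemia in Albumax-supplemented RPMI. Parasites express integrated firefly luciferase. Incubation with compound lasts 48 h before luminescent detection of remaining reporter activity.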

[4] = target: Thioredoxin reductase 1, cytoplasmic (Rattus norvegicus) (UniProt O89049); test: qHTS Assay for Substrates of Mammalian Selenoprotein Thioredoxin Reductase 1 (TrxR1) (AID 488772);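 note: series mostly up to about 57 µM; 0% is about no effect; a drop in NADPH fluorescence below the no-compound background marks a TrxR1 substrate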
Procedure, shortened: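 In this dual-purpose format, potential substrates are identified from the first fluorescence read after selenite addition, not from the 8-minute delta. Rat enzyme is preincubated with NADPH and then with compound at ~22 deg C.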

[5] = target: Thioredoxin reductase 1, cytoplasmic (Rattus norvegicus) (UniProt O89049); test: qHTS Assay for Inhibitors of Mammalian Selenoprotein Thioredoxin Reductase 1 (TrxR1) (AID 488773); details: Potency: inhibition;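 note: drop in NADPH fluorescence over an 8 min run after selenite addition; series mostly up to about 57 µM; % is set by controls: 0 for no effect and ±100 for the full control effect; nearly all actives have a fitted effect of over 40% in size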
Procedure, shortened: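 Inhibition is scored from the loss of NADPH fluorescence between first and last reads of an 8-min kinetic run. Selenite (400 uM) was the substrate, added after 15 min compound preincubation at room temperature.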

[6] = target: Flap endonuclease 1 (Homo sapiens) (UniProt P39748); test: qHTS Validation Assay for the Inhibitors of Human Flap endonuclease 1 (FEN1) (AID 488816); note: % is set by controls: 0 for no effect and ±100 for the full control effect
Procedure, shortened: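 qHTS format: compounds and 10 nM FEN1 incubated 15 min at room temperature before adding 50 nM substrate. Cleavage followed by reads at 0 and 15 min; normalized data fitted to a four-parameter Hill curve.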

[7] = target: M-phase phosphoprotein 8 (Homo sapiens) (UniProt Q99549); test: qHTS Validation Assay for Inhibitors for MPP8 Chromodomain Interactions with Methylated Histone Tails (AID 488949); note: nearly all actives have a fitted effect of over 55% in size; note: potency is the fitted concentration of half-maximal effect
Procedure, shortened: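 AlphaScreen read-out: streptavidin donor and nickel chelate acceptor beads (final 10 ug/mL), 30 min in the dark at RT. Complex of 50 nM MPP8 and 50 nM b-H3(1-18)K9me3 peptide had been exposed to compounds for 30 min beforehand.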

[8] = target: Chromobox protein homolog 1 (Homo sapiens) (UniProt P83916); test: qHTS Validation Assay for Inhibitors of HP1-beta Chromodomain Interactions with Methylated Histone Tails (AID 488953); note: nearly all actives have a fitted effect of over 50% in size; note: potency is the fitted concentration of half-maximal effect
Procedure, shortened: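 Compounds pinned into a preassembled complex of HP1-beta and trimethyl-K9 histone H3(1-18) biotin peptide (50 nM each; PBS pH 7.4, 0.01% Tween-20). After 30 min, bead-based AlphaScreen detection followed.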

[9] = target: Transient receptor potential cation channel subfamily V member 1 (Homo sapiens) (UniProt Q8NER1); test: HTS Assay for Compounds that Act as Enhancers of the Vanilloid Receptor 1 (AID 488979); note: 0% is about no effect
Procedure, shortened: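 Calcium influx kinetics via Fluo-8 (480/520 nm) in TRPV1-expressing cells, 2000/well cultured overnight at 35.5C. Compound-alone read 3 min (agonist phase), followed by EC20 capsaicin challenge for 2 min (enhancer phase).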

[10] = target: Thyrotropin receptor (Homo sapiens) (UniProt P16473); test: qHTS Assay for Antagonists of the Thyroid Stimulating Hormone Receptor (AID 488980); note: series mostly up to about 58 µM; 0% is about no effect
Procedure, shortened: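 TSHR-HEK293 cells; 70 uM RO 20-1724 PDE inhibitor; compound + EC80 TSH (4 nM final); anti-cAMP cryptate antibody/cAMP-d2 in lysis buffer, 30 min RT; HTRF 665/620 nm read.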

[11] = Validation screen for small molecules that induce genotoxicity in human embryonic kidney (HEK293T) cells expressing luciferase-tagged ELG1 (AID 493106); note: 0% is about no effect
Procedure, shortened: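 In this validation screen, increased ELG1-luciferase signal flags compounds causing genetic stress. HEK293T reporter cells are treated 16 hr (37 °C, 5% CO2), developed with ONE-Glo for 30 min at room temperature, and imaged on a CCD-based reader.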

[12] = target: ATPase family AAA domain-containing protein 5 (Homo sapiens) (UniProt Q96QE3); test: Validation screen for small molecules that inhibit ELG1-dependent DNA repair in human embryonic kidney (HEK293T) cells expressing luciferase-tagged ELG1 (AID 493107);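 note: cells co-treated with the DNA-damaging agent 5-fluorouridine alongside compound; series mostly up to about 46 µM; % is set by controls: 0 for no effect and ±100 for the full control effect; inhibitors lower the ELG1-luciferase luminescence signal; nearly all actives have a fitted effect of over 70% in size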
Procedure, shortened: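 Compounds reducing 5-fluorouridine-driven ELG1-luciferase signal in HEK293T cells were scored; exposure lasted 16 hr at 37 °C with luminescence detected via ONE-Glo.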

[13] = target: Thyrotropin-releasing hormone receptor (Homo sapiens) (UniProt P34981); test: qHTS for Small Molecule Agonists and Allosteric Enhancers of Human TRH Receptor: Validation Screen for Agonists (AID 493127;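 active = calcium activation more than 3 SD above the typical response in the agonist read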;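 note: intracellular calcium rise by fluo-8 fluorescence before TRH EC20 addition; 0% is about no effect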); details: TRH receptor agonist cell assay; at 2 µM; stronger effect = higher value
Procedure, shortened: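 Kinetic fluorescence assay of agonist-induced calcium release: overnight-plated TRHR cells, room-temperature fluo-8 loading, baseline then compound addition with per-second reads.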

[14] = Nrf2 qHTS screen for inhibitors: Validation (AID 493153; active = well fitted inhibition curve with a large enough effect in the main read-out, with a control signal flat, not every such curve was filed as active); details: viability change: measured here: cytotoxicity max response
Procedure, shortened: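 In this counterscreened reporter format, each well gives two signals: CellTiter-Fluor fluorescence for cytotoxicity and ARE-luciferase luminescence for Nrf2 function. A549 ARE_Fluc cells in 5% FBS OPTI-MEM were exposed to compound titrations for 18-24 h.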

[15] = target: Methanococcus maripaludis chaperonin (MmCpn) (UniProt Q6LX38); test: High-Throughput Screening for Modulators of Cytosolic Chaperonin Activity: MmCpn Primary Screen (AID 488978);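 note: 50 nM MmCpn enzyme hydrolysing 30 µM ATP at 37 °C; 0% is about no effect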
Procedure, shortened: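 ADP formation read by HTRF Transcreener, 665/590 nm emission after 320 nm excitation. Enzyme: archaeal chaperonin at 50 nM final; substrate ATP 30 uM final; 10 min, 37C, after 5 min compound preincubation at RT.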

[16] = target: D(1A) dopamine receptor (Homo sapiens) (UniProt P21728); test: HTS Assay for Allosteric Agonists of the Human D1 Dopamine Receptor: Primary Screen for Agonists (AID 488981); note: potency is the fitted concentration of half-maximal effect; for activation: 0% is about no effect
Procedure, shortened: (§1)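 Calcium flux in an inducible, force-coupled HEK293 Trex D1 line (overnight at 30 C): agonist mode is the 180 s kinetic read after compound; potentiator mode is the following 180 s read after dopamine at EC20.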

[17] = target: D(1A) dopamine receptor (Homo sapiens) (UniProt P21728); test: HTS Assay for Allosteric Agonists of the Human D1 Dopamine Receptor: Primary Screen for Potentiators (AID 488982); note: 0% is about no effect
Procedure, shortened: as §1

[18] = target: D(1A) dopamine receptor (Homo sapiens) (UniProt P21728); test: HTS Assay for Allosteric Agonists of the Human D1 Dopamine Receptor: Primary Screen for Antagonists (AID 488983);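 note: calcium flux response to an EC80 dopamine challenge measured with no-wash dye; nearly all actives have a fitted effect of over 65% in size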; note: potency is the fitted concentration of half-maximal effect
Procedure, shortened: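 In this primary screen, compounds are applied to calcium-dye-loaded HEK293 T-REx cells with force-coupled D1 expression induced overnight at 30 C. An EC80 of dopamine follows the 180 s compound phase, and calcium is monitored for a further 180 s.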

[19] = target: ATP-dependent 6-phosphofructokinase (Trypanosoma brucei brucei) (UniProt O15648); test: qHTS Assay to Find Inhibitors of T. brucei phosphofructokinase: hit validation (AID 492961);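 note: luminescence reports ADP formed as PFK phosphorylates fructose-6-phosphate with ATP; series mostly up to about 51 µM; % is set by controls: 0 for no effect and ±100 for the full control effect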
Procedure, shortened: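 ADP-Glo luminescence read-out of ADP formed by 1.25 nM PFK from 0.1 mM ATP and 0.5 mM F6P (TEA pH 8.0, 45 min, RT). Compounds titrated; activity normalized to no-enzyme and full-enzyme controls.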

Chain of M-phase phosphoprotein 8 (Homo sapiens) (Q99549 whole entry, looked up): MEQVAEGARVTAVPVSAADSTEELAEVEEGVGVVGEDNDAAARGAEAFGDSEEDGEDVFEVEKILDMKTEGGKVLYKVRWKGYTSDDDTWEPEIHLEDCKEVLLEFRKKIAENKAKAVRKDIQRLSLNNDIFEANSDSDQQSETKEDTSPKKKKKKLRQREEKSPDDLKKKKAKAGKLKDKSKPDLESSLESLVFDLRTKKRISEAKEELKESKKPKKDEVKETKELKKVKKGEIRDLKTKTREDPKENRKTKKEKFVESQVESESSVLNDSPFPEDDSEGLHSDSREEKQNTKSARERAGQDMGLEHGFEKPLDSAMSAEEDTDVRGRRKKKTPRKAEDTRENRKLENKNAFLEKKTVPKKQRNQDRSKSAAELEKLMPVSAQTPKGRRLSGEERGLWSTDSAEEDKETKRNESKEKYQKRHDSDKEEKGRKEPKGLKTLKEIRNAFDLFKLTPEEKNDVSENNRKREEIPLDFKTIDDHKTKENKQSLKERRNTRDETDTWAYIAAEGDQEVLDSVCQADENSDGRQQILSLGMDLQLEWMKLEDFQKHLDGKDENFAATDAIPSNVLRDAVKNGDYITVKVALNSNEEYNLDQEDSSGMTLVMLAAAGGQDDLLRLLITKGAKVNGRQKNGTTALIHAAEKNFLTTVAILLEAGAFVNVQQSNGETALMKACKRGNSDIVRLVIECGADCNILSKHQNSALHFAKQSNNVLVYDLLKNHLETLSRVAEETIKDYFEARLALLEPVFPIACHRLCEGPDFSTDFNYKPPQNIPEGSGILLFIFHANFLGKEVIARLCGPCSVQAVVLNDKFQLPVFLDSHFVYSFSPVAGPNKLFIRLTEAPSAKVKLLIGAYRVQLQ
Chain of ATPase family AAA domain-containing protein 5 (Homo sapiens) (Q96QE3 whole entry, looked up, the tested form may be a part): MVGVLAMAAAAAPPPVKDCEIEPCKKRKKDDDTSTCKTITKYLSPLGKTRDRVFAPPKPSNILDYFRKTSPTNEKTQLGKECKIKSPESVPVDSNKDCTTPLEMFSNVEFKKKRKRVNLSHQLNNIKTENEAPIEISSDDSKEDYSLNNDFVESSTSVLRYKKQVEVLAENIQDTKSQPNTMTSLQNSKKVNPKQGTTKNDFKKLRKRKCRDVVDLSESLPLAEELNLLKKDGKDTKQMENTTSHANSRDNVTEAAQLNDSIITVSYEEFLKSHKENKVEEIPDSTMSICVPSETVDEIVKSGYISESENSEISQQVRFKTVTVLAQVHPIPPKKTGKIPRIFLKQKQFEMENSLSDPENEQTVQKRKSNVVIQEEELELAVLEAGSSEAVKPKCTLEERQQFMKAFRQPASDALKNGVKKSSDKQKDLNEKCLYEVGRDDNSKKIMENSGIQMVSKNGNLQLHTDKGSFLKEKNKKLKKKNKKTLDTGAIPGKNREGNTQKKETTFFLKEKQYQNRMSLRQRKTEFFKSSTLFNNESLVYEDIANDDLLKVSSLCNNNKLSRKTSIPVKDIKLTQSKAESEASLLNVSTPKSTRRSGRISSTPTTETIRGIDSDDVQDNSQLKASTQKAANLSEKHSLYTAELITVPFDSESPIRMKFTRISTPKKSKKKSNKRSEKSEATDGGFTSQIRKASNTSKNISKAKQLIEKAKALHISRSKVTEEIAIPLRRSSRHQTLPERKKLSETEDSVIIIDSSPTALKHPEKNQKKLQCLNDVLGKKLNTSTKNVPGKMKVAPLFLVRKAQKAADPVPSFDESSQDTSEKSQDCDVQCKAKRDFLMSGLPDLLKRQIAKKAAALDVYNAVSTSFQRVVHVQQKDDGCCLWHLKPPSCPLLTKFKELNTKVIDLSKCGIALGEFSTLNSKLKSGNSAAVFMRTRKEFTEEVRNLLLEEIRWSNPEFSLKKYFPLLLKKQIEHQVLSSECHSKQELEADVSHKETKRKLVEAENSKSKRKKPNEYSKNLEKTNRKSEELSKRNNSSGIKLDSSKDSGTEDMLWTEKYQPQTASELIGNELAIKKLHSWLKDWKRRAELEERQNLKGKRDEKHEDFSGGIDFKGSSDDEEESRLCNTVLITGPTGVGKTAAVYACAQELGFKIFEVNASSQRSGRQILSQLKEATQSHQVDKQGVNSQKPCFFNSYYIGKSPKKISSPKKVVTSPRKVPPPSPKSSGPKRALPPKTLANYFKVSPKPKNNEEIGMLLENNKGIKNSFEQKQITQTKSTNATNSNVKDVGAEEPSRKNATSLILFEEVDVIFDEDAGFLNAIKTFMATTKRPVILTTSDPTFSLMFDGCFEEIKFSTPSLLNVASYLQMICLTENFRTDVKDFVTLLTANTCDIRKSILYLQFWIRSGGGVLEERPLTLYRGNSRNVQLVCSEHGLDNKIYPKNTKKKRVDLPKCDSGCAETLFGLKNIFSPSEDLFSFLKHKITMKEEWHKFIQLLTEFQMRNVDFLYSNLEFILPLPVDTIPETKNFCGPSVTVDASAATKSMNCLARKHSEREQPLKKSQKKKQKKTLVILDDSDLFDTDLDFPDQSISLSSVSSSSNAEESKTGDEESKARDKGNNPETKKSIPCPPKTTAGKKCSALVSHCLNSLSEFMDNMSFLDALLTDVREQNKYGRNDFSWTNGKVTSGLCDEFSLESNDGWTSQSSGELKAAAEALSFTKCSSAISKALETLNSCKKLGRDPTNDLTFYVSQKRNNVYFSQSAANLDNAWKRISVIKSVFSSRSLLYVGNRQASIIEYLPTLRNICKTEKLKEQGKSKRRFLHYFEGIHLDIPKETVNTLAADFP
Chain of Thyrotropin receptor (Homo sapiens) (P16473 whole entry, looked up): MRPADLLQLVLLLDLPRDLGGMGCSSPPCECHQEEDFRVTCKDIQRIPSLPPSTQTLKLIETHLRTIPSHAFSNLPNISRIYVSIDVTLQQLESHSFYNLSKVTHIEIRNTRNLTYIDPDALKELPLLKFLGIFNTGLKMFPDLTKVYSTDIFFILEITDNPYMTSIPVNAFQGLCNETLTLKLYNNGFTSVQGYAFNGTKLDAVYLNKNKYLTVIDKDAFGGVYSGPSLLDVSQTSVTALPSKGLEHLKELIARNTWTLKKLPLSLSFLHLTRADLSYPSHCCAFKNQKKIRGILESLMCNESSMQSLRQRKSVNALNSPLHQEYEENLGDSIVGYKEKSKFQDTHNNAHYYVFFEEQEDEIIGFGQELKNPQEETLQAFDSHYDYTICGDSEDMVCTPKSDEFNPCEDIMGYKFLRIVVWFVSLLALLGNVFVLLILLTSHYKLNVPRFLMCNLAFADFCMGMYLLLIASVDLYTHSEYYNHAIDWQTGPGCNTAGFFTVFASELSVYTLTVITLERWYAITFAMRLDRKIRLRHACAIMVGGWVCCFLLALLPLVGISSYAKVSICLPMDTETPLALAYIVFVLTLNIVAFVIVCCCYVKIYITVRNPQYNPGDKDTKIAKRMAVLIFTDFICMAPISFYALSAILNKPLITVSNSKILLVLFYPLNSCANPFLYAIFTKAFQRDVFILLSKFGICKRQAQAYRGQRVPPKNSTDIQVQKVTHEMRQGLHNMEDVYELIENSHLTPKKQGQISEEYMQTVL
Chain of Thioredoxin reductase 1, cytoplasmic (Rattus norvegicus) (O89049 whole entry, looked up): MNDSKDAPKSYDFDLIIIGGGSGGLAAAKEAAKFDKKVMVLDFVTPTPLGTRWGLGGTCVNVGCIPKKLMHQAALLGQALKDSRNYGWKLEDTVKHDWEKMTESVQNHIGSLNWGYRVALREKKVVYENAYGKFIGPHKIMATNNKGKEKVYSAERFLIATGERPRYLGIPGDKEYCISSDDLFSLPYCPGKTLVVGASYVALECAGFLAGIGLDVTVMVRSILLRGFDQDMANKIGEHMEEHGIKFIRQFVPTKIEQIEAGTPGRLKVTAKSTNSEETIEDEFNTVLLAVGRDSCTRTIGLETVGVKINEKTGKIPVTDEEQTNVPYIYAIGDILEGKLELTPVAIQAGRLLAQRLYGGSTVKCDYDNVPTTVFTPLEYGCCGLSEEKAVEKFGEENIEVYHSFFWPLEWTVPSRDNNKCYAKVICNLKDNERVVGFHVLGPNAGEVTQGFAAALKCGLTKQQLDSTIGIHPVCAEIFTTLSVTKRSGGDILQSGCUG
Chain of Methanococcus maripaludis chaperonin (MmCpn) (Q6LX38 1-543): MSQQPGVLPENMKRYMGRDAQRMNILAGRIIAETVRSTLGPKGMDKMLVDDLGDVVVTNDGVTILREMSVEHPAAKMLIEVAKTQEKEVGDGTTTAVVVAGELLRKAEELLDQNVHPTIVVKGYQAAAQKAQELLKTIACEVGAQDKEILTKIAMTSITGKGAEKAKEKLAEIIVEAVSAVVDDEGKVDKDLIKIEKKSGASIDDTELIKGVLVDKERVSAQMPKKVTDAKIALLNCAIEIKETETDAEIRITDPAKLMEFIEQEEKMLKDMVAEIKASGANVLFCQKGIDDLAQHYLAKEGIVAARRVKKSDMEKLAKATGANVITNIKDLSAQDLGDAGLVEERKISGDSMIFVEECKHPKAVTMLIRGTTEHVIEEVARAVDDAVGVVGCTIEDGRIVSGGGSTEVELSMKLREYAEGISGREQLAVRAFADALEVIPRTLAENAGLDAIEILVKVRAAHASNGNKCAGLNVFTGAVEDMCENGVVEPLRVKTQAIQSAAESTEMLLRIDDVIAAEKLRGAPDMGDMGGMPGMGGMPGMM
Chain of D(1A) dopamine receptor (Homo sapiens) (P21728 whole entry, looked up): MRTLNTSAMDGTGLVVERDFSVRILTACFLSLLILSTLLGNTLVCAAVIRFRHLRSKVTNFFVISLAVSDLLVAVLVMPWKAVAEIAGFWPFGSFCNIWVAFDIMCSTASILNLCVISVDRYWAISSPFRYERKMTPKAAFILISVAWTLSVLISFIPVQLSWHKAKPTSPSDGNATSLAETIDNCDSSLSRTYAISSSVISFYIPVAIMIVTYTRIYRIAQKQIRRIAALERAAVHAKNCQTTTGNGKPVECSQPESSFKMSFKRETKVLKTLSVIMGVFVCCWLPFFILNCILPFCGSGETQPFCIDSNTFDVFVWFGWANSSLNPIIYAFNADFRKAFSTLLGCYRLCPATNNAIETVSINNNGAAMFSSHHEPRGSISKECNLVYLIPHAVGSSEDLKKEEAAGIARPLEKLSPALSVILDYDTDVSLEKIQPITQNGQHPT

NC1CC1c1ccccc1 (stereo not drawn)
inactive: outcome [1] | Potency [2] | Potency [3] | outcome [4] | Potency [5] | Potency [6] | Potency [7] | Potency [8] | outcome [9] | outcome [10] | outcome [11] | Potency [12] | activation [13] 1.44% | outcome [14]
-9.56%: viability change [14]

c1ccc(CCCN2CCN(CCOC(c3ccccc3)c3ccccc3)CC2)cc1
active: Potency [2] 2.08 µM | Potency [7] 39.8 µM | Potency [8] 8.4 nM
-4.56%: viability change [14]
inactive: outcome [1] | outcome [4] | Potency [5] | Potency [6] | outcome [15] | outcome [9] | outcome [10] | Potency [16] | outcome [17] | outcome [11] | activation [13] 0.0625% | outcome [14]

C[C@]12N[C@H](Cc3ccccc31)c1ccccc12
0.285%: viability change [14]
inactive: outcome [1] | Potency [2] | Potency [3] | outcome [4] | Potency [5] | Potency [6] | Potency [7] | outcome [15] | outcome [9] | outcome [10] | Potency [16] | outcome [17] | Potency [18] | outcome [11] | Potency [12] | outcome [14]
active: Potency [8] 7.5 nM

C[C@@H]1O[C@H](C[N+](C)(C)C)C[C@H]1O
inactive: outcome [1] | Potency [2] | Potency [3] | outcome [4] | Potency [5] | Potency [6] | Potency [7] | Potency [8] | outcome [15] | outcome [9] | outcome [10] | Potency [16] | outcome [17] | Potency [18] | Potency [12] | activation [13] 20.8% | outcome [14]
-6.13%: viability change [14]

NC(N)=NOCCC(N)C(=O)O (stereo not drawn)
0.756%: viability change [14]
inactive: outcome [1] | Potency [2] | Potency [3] | outcome [4] | Potency [5] | Potency [6] | Potency [7] | Potency [8] | outcome [15] | outcome [9] | outcome [10] | Potency [16] | outcome [17] | Potency [18] | outcome [11] | Potency [12] | activation [13] 0.375% | outcome [14]

C#CCOC(=O)C1=CCCN(C)C1
-2.85%: viability change [14]
inactive: outcome [1] | Potency [2] | Potency [3] | outcome [4] | Potency [5] | Potency [6] | Potency [7] | Potency [8] | outcome [15] | outcome [9] | outcome [10] | Potency [16] | outcome [17] | Potency [18] | outcome [11] | Potency [12] | activation [13] 3.19% | outcome [14]

NC1CCc2cc(O)c(O)cc2C1 (stereo not drawn)
inactive: outcome [1] | Potency [2] | Potency [3] | outcome [4] | outcome [15] | outcome [9] | outcome [10] | outcome [17] | outcome [11] | Potency [12] | activation [13] 0.75% | outcome [14]
active: Potency [7] 79.4 µM | Potency [16] 158 nM | Potency [18] 89.1 nM
10.6%: viability change [14]

Oc1ccc2c3c1O[C@H]1c4[nH]c5c(c4C[C@@]4(O)[C@@H](C2)N(CC2CC2)CC[C@]314)C[C@@]1(O)[C@H]2Cc3ccc(O)c4c3[C@@]1(CCN2CC1CC1)[C@H]5O4
inactive: outcome [1] | outcome [4] | Potency [5] | Potency [7] | outcome [15] | outcome [9] | outcome [10] | Potency [16] | outcome [17] | Potency [18] | outcome [11] | Potency [12] | activation [13] 0.625% | outcome [14]
0%: viability change [14]
active: Potency [2] 2.08 µM

CCCN1CCC[C@H](c2cccc(O)c2)C1
inactive: outcome [1] | Potency [2] | Potency [3] | outcome [4] | Potency [5] | Potency [7] | Potency [8] | outcome [9] | outcome [10] | Potency [16] | outcome [17] | Potency [18] | Potency [19] | outcome [11] | Potency [12] | activation [13] 2.19% | outcome [14]
1.24%: viability change [14]

NC(CP(=O)(O)O)C(=O)O (stereo not drawn)
inactive: outcome [1] | Potency [2] | Potency [3] | outcome [4] | Potency [5] | Potency [6] | Potency [7] | Potency [8] | outcome [15] | outcome [9] | outcome [10] | Potency [16] | outcome [17] | Potency [18] | outcome [11] | Potency [12] | activation [13] -3.19% | outcome [14]
-2.21%: viability change [14]

CC(=O)NCCc1c[nH]c2ccccc12
inactive: outcome [1] | Potency [2] | Potency [3] | outcome [4] | Potency [5] | Potency [6] | Potency [7] | outcome [15] | outcome [9] | outcome [10] | Potency [16] | outcome [17] | Potency [18] | outcome [11] | Potency [12] | activation [13] 0.375% | outcome [14]
1%: viability change [14]

O=C(O)CC[N+](=O)[O-]
inactive: outcome [1] | Potency [2] | Potency [3] | outcome [4] | Potency [5] | Potency [6] | Potency [7] | Potency [8] | outcome [15] | outcome [9] | Potency [16] | outcome [17] | Potency [18] | outcome [11] | Potency [12]

CC(C)Oc1cccnc1N(C)C1CCN(Cc2ccccc2)CC1
inactive: outcome [1] | Potency [2] | Potency [3] | outcome [4] | Potency [5] | Potency [6] | Potency [7] | outcome [15] | outcome [9] | outcome [10] | Potency [16] | outcome [17] | outcome [11] | Potency [12] | activation [13] 0% | outcome [14]
1.23%: viability change [14]

NC(CCP(=O)(O)O)C(=O)O (stereo not drawn)
2.18%: viability change [14]
inactive: outcome [1] | Potency [2] | Potency [3] | outcome [4] | Potency [5] | Potency [6] | Potency [7] | Potency [8] | outcome [15] | outcome [9] | outcome [10] | Potency [16] | outcome [17] | Potency [18] | outcome [11] | Potency [12] | activation [13] -3% | outcome [14]
